Many of the other results were omitted from the sample, so hits are more common in it than they were.
Pf apPOL inh: Pf-apPOL DNA polymerase inhibition | inhibition, % at 10 µM | AID 1794808 | Recombinant Pf-apPOL, molecular beacon fluorescence, 1.5 h | 210,000 compounds, 0.25% hits
mHTT CaM bind: mHTT-calmodulin interaction abrogation; AlphaScreen His-mHTT/GST-CaM binding, luminescence; inhibition, % at 15 µM; 190,000 compounds, 3.6% hits;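 note: 0% = both proteins with DMSO and 100% = one protein alone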
* hit, by the source's call; x = no result shown; + = active, no number; ! = a repeat was not active. Cut-off read from the data, not from the text of the source: active = inhibition above about 50%; inactive = the rest.

SMILES | Pf apPOL inh | mHTT CaM bind
O=C(c1ccc2c(c1)C1C=CCC1C(c1ccc([N+](=O)[O-])cc1)N2)N1CCOCC1 (stereo unspecified) | -12 | 70*
O=C(NCCc1ccc(Cl)cc1)c1cc(-c2cccnc2)nc2ccccc12 | -7 | 58*
O=C(NC(c1ccccc1)c1ccc2cccnc2c1O)c1ccccc1 (stereo unspecified) | 2 | 100*
COc1ccc(OC)c(CN2CCc3nc(Nc4ccccc4OC)ncc3C2)c1 | -5 | 56*
CCOC(=O)C1CCN(Cc2cc(=O)oc3cc(-c4ccccc4)c(O)cc23)CC1 | -7 | 0
O=C(CSc1nc2ccccc2[nH]1)Nc1cc(C(F)(F)F)ccc1Cl | -4 | 50*
O=C(c1n[nH]c2ccccc12)N1CCc2nc3cc(-c4ccccc4)[nH]n3c(=O)c2C1 | 5 | 16
CCOc1ccc(N=c2scc(-c3ccc(F)cc3)n2CCCO)cc1 | -7 | 31
O=C(COc1ccc(F)cc1)N1CCC(CCOc2ccncc2)CC1 | 0 | 6
O=[N+]([O-])c1cc(C(F)(F)F)cc([N+](=O)[O-])c1NCCCn1ccnc1 | -4 | x
Nc1c(C(=O)Nc2ccc(Cl)cc2Cl)sc2[nH]c(=O)c(C(=O)O)cc12 | 6 | 7
CCN1CCc2c(sc(N)c2C#N)C1 | -22 | 7
COc1ccc(C2/C=C\CN(CC3CCCCC3)CC(=O)N2Cc2ccc(F)cc2)cc1 (stereo unspecified) | -3 | 34
Cn1c2ccccc2c2nc3ccccc3nc21 | -4 | 1
CCCN1C(=O)Cc2cc(C(=O)N3CCN(c4ccccc4)CC3)ccc21 | 1 | 51*
O=C(c1cccc(Cl)c1)N1CCC(=O)N([C@H](COCc2cccc(Cl)c2)Cc2ccccc2)CC1 | -6 | 100*
CC1C(c2ccccc2)OC(=NS(=O)(=O)c2ccc(Cl)cc2)N1C (stereo unspecified) | -2 | x
Cc1ccc(NC(=O)c2cc3n(n2)C(C(F)(F)F)CC(c2ccc4c(c2)OCO4)N3)c(C)c1 (stereo unspecified) | -4 | 5
Cc1cc(Cl)ccc1-n1c(CCC(=O)O)ccc1-c1cccs1 | -9 | 68*
O=C(c1ccc(Cl)cc1Cl)N1CCN(c2cc(N3CCCC3)c(F)cc2[N+](=O)[O-])CC1 | -1 | 5
Cc1ccc(C)c(NC(=O)N2CC3CCCN3c3ccccc32)c1 (stereo unspecified) | -5 | 47
COc1ccc(OC)c(CN2CCc3nc(N4CCCC4)ncc3C2)c1 | 7 | 0
O=C(Nc1ccc(Oc2cccc(C(F)(F)F)c2)nc1)c1ccc2c(c1)CCO2 | 0 | x
COc1cc(C(CC(=O)N2CCCC2)c2c(OC)cc(OC)c3c(-c4ccccc4)cc(=O)oc23)cc(OC)c1OC (stereo unspecified) | 3 | 52*
Cc1cccc(NC(c2ccccc2F)c2ccc3cccnc3c2O)n1 (stereo unspecified) | -13 | 99*
SMILES | Pf apPOL inh | mHTT CaM bind
CCOC(=O)N1CCc2nn(CC(=O)Nc3ccc(OC)cc3)c(=O)cc2C1 | -7 | 0
CC(C)c1cc(C2CCCN2C(=O)Nc2ccccc2C(F)(F)F)on1 (stereo unspecified) | -7 | -11
Cc1cc(C)c(S(=O)(=O)N=C2C=CC(=O)C=C2)cc1C | 6 | 30
CN1CCN(c2ncncc2N2CCC(C(=O)NCc3ccccc3)CC2)CC1 | -9 | 12
O=c1cc(-c2ccccc2Cl)oc2c(NS(=O)(=O)c3cc(Cl)cc(Cl)c3O)ccc(O)c12 | 36 | 97*
C=C(C)COc1ccc2c(c1)OC(=Cc1cccc(OC)c1)C2=O | -7 | 73*
O=C(C[C@H]1C(=O)N(CCc2ccccc2)C[C@@H]1Cc1ccccc1)Nc1ccc(Br)cc1 | -2 | 30
CC(=O)c1cccc(Nc2nc(-c3ccccc3)cs2)c1 | -3 | 22
CCN(CC)C(=O)Oc1c(I)cc(Cl)c2cccnc12 | -9 | -1
Cc1ccc(N2C(=O)CC(N3CCC(C(N)=O)(N4CCCCC4)CC3)C2=O)c(C)c1 (stereo unspecified) | 4 | -3
Cc1nc2c(-c3ccc(Cl)cc3)c[nH]n2c(=O)c1Cl | -1 | 10
Cc1ccc(Cl)cc1NC1=CC(=NS(=O)(=O)c2cccs2)c2ccccc2C1=O | -6 | 79*
Cc1nnc(-c2cc(C)n(CC(=O)Nc3cccc(C)c3C)c2C)o1 | 3 | -1
O=c1cc(CO)oc(C(Nc2ccccn2)c2ccc(F)cc2)c1O (stereo unspecified) | -2 | 33
Cc1ccc(OS(=O)(=O)c2cc(Br)c(Br)s2)c([N+](=O)[O-])n1 | -14 | x
CCn1c(NC(=O)c2ccccc2)nc2ccccc21 | 0 | 53*
O=C(c1cccc(F)c1)N1CC(C(=O)N2CCSCC2)CC(c2ccccc2)C1 (stereo unspecified) | -2 | 21
COc1ccc(CNC(=O)C2(C)CCCN(S(=O)(=O)c3ccc(C)cc3)C2)cc1 (stereo unspecified) | -4 | -8
Cc1ccc2nc(C(=O)NCCN3CCCCCC3)cn2c1 | 34 | 50*
CSc1ccccc1NC(=O)C(c1ccccc1)c1ccccc1 | -7 | -26
COc1ccc([C@@H]2C[C@@H](c3ccccc3)Oc3cc(C)cc(C)c32)cc1 | -6 | -8
O=C(CSc1nnc(Cc2ccccc2)n1C1CCCCC1)NC1CCCCC1 | 7 | -2
COc1cccc(CN2CCc3nc(Nc4ccc5c(c4)OCO5)ncc3C2)c1 | 3 | 84*
Cc1ccccc1NC(=O)CSc1nccn1-c1cccc(C(=O)Nc2ccccc2)c1 | -7 | 60*
Cc1cccc(C)c1NC(=O)CN1CCC2(CC1)N=C(c1ccc(F)cc1)C(=O)N2 | -2 | 8
SMILES | Pf apPOL inh | mHTT CaM bind
CC1CCc2onc(C(=O)N3CCN(C4CCCCC4)CC3)c2C1 (stereo unspecified) | -2 | 4
CSc1ccc(C2Oc3nc(SC)nnc3-c3ccccc3N2C(C)=O)cc1 (stereo unspecified) | -1 | 35
N[C@@H]1CS(=O)(=O)C[C@H]1O | x | -4
COc1ccc(C2=NN3C(C2)c2cc(Br)ccc2OC32C(=O)Nc3ccccc32)cc1 (stereo unspecified) | -3 | 100*
O=C(Nc1ncn[nH]1)c1ccccc1O | -11 | 99*!
Cc1ccc(OCc2nc3ccccc3n2C(C)C)cc1 | -2 | -17
COc1ccc(C(=O)COc2ccc3c(=O)c(Oc4cccc(OC)c4)c(C)oc3c2)cc1 | -6 | 0
CCOC(=O)C1=C(C)c2ccccc2N(C(=O)OC)C1(C)C(=O)OCC (stereo unspecified) | 78* | 41
O=C(NC(c1ccccc1)c1ccccc1)c1cccnc1 | 3 | -5
O=C(CN1CCN(Cc2ccccc2F)CC1)Nc1ccccc1F | 3 | 6
CC(C)C(=O)NC(/C=C/c1ccccc1)c1cc([N+](=O)[O-])c2cccnc2c1O (stereo unspecified) | -4 | 5
CC(=O)C1=C(C)NC(SCC(=O)c2cccc([N+](=O)[O-])c2)=C(C#N)C1c1cccc(C)c1 (stereo unspecified) | -11 | 62*
COc1ccc([C@H]2C[C@H](O)[C@@H](n3cc(C4CC4)nn3)CN2Cc2cccs2)cc1 | 2 | 94*
CCN1C(=O)C(=Cc2cc(Br)c(OC)cc2OC)NC1=S | -4 | -2
Oc1ccc(NCc2cccs2)cc1 | 0 | 64*
COc1ccc(Cl)cc1S(=O)(=O)NCC1(C)CCOCC1 | 0 | 2
CN(C)c1cccc(C(=O)N2CCC(CCOc3cccc(F)c3)CC2)c1 | -2 | 84*
O=C(NCCn1nc(-c2ccccc2)ccc1=O)c1ccc(-n2cccc2)cc1 | -6 | 63*

Screening results (PubChem BioAssay)
